# DNA FID counter: compounds displacing fluorescent DNA intercalator, primary screen, artefact control for HCV NS3 helicase inhibitor project, biochemical, FID fluorescence; inhibition, % at 7.9 µM; AID 1845, 2009; hit rate 0.17% among 290,000; DNA fluorescent intercalator displacement; in the data active means inhibition above about 37%;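 further: 0% = vehicle and 100% = reference compound; higher means more ethidium bromide displaced from hairpin DNA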
# N-glyco inh: increase of ERlucT glycosylation luciferase signal, primary screen, N-linked glycosylation inhibitor project, D54 ERlucT cells, luminescence, set 2. D54 ERlucT glycosylation luciferase reporter, 24 h; percent of 100 nM tunicamycin response. hit rate 0.23% among 360,000. reporter increase, % at 12.5 µM. AID 588692, 2011;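 active means mean luciferase reporter signal, scaled so untreated is 0 and the glycosylation-blocking control 100, at or above a set limit in every replicate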;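 further: luciferase carries N-glycosylation sites so blocking glycosylation raises the light; 0% = median of neutral control wells and 100% = median of 100 nM tunicamycin wells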
# miR122 inh: miR-122 Renilla sensor signal increase in Huh7, primary screen, miR-122 inhibitor project, cell-based, single point, plate reader; Huh7 miR-122 Renilla luciferase sensor, 48 h; neutral wells = 0, positive control = 100; activation (reporter increase), % at 12.5 µM; hit rate 0.3% among 340,000;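 active means mean replicate activation score at least 90 and every replicate individually at or above 90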;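 further: higher luciferase means less miR-122 activity so hits act as miR-122 inhibitors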
# NRP1-CendR mod: modulators of CendR peptide binding to NRP-1, primary screen, biochemical, fluorescence polarization, uHTS; Neuropilin-1 (Homo sapiens), O14786; FAM-RPARPAR peptide binding to NRP-1; inhibition, % at 25 µM; hit rate 0.85% among 360,000;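 active means inhibition or corrected inhibition above about 18%, plus a signal ratio from 0.5 to 1.5, limit read from the data, passing the limit was not always enough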
# RAD52 inh: RAD52 DNA annealing inhibitors, primary screen, biochemical, FRET, single point, set 2. AID 651710, 2012. hit rate 0.46% among 360,000. recombinant RAD52 DNA annealing, FRET fluorescence. DNA repair protein RAD52 homolog (Homo sapiens), P43351. inhibition, % at 18.7 µM;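 active means every replicate showing at least 50% inhibition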
# Target sequence (P43351 whole entry, looked up): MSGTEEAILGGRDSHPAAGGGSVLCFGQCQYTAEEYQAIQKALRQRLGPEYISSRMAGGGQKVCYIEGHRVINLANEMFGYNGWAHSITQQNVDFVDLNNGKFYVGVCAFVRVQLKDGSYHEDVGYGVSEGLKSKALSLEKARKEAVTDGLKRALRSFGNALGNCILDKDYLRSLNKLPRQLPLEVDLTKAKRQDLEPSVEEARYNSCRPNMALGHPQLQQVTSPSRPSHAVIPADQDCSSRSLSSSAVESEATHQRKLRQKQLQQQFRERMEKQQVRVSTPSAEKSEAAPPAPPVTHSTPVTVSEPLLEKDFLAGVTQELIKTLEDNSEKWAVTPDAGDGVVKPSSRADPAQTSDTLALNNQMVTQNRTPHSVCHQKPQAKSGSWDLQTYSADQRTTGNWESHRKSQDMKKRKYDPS
# RAD54 inh: inhibitors of human RAD54 branch migration, primary screen, biochemical, fluorescence, single point. RAD54 Holliday junction branch migration, FAM/BHQ fluorescence. inhibition, % at 10.4 µM. AID 602329, 2012. hit rate 0.14% among 360,000. DNA repair and recombination protein RAD54-like (Homo sapiens), Q92698;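 active means mean normalized replicate activity at least 40 and at least half of replicates scoring 40 or more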;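 further: 0% = median of neutral control wells and 100% = median of positive control wells; inhibitors cause a drop in the FAM fluorescence signal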
# Active calls of the source: *; . = no result given; [ ] = another dose, or the depositor's remark. In the library only some 1.5% were active in any assay of this set; here they are far more common.
SMILES,DNA FID counter,N-glyco inh,miR122 inh,NRP1-CendR mod,RAD52 inh,RAD54 inh
COCC(=O)N1[C@H](CO)[C@H]2c3ccccc3N(C(=O)Nc3cc(F)ccc3F)C[C@H]21,.,.,-29[16.7 µM],.,-1,-1
COc1ccc(N2C(=O)C3[C@@H](C2=O)C2(Cl)C(Cl)=C(Cl)C3(Cl)C2(OC)OC)cc1 (some centres not stated),-20,3,0,27*,.,5
Oc1cc(Nc2ccccc2)cc2cccnc12,.,38*,-6,-4,-17,-12
CC1CCC(C(C)C)C(OC(=O)Cn2c(-c3ccc(Br)cc3)[n+](C)c3ccccc32)C1 (configuration not stated),26,12,-2,6,34,27
Cn1nnnc1SCc1nnc(-c2ccc(F)cc2)o1,-1,1,-5,25*,.,3
COc1ccc(S(=O)(=O)N(C)C[C@@H]2OCCCC[C@@H](C)Oc3ccc(NC(=O)CCC(F)(F)F)cc3C(=O)N([C@H](C)CO)C[C@@H]2C)cc1,.,.,1[16.7 µM],.,-7,1
C[C@@H]1CN([C@@H](C)CO)C(=O)c2cc(NS(C)(=O)=O)ccc2O[C@@H](C)CCCCO[C@H]1CN(C)Cc1ccc(C(F)(F)F)cc1,.,.,.,.,-3,.
COc1ccc(NC(=O)CSc2nnc(CNC(=O)c3ccco3)n2-c2ccccc2OC)cc1,-14,-1,10,5,.,-16
COCC(=O)Nc1ccc2c(c1)C(=O)N(C)C[C@@H](OC)[C@@H](C)CN(Cc1ccccn1)[C@H](C)CO2,.,.,.,.,-16,-3
CC(=O)NC1C(=O)N(Cc2ccccc2)c2ccc(Br)cc21 (configuration not stated),-19,1,.,1,-7,.
COc1ccc(S(=O)(=O)N2CCOCC2)cc1NC(=O)COc1ccccc1OC,-37,-1,3,2,5,-6
CC(=O)Oc1cccc(C(=O)Nc2ccccc2C(=O)N2CCCC2)c1,-11,1,1,20*,2,4
CCCCCCCN1CCC(=O)N([C@H](CO)CC(C)C)CC1,-14,-3,7,27*,-4,-13
C1=C2C[N+]3(CCCC3)CC2Cc2ccc3ccccc3c21 (configuration not stated),4,4,.,12,23,54*
CC1(OC(=O)C2CCCC2)C(=O)C=C2C=C(c3ccsc3)N(C3CC3)C=C2C1=O (configuration not stated),.,0,.,-18,-34,-2
Cc1noc(C)c1S(=O)(=O)N(C)C[C@@H]1Oc2c(NC(=O)C3CCCCC3)cccc2C(=O)N([C@H](C)CO)C[C@@H]1C,.,.,197*[16.7 µM],.,21,-23
CC(Nc1oc(-c2ccco2)nc1C#N)c1ccccc1 (configuration not stated),-13,1,4,-8,.,2
N#CC1C(C#N)N2CCCN2C1c1ccc(Br)cc1 (configuration not stated),2,2,.,31*,-6,.
CC1CC(C)CN(S(=O)(=O)c2ccc(NC(=O)c3ccc(=O)[nH]c3)cc2)C1 (configuration not stated),.,23,102*,-8,-15,5
Cc1ccc(S(=O)(=O)N2c3ccccc3CC2C)cc1 (configuration not stated),-7,7,6,-5,-16,.
Cc1cc(C)c(S(=O)(=O)NCc2ccccn2)cc1C,-16,1,101*,-3,-11,-2
Cc1cc(NC(=O)CN(C)CC(=O)Nc2ccc(Cl)cc2)no1,.,1,6,19*,-9,-3
COc1cc(OC)cc(C(=O)N2CCN(C(=O)c3ccc(OC)c(OC)c3)CC2)c1,-19,5,8,-6,.,-4
Cc1onc(-c2ccccc2)c1C(=O)N1CCCC1,-4,1,.,21*,-5,8
Cc1ccc(S(=O)(=O)N2c3ccc(S(N)(=O)=O)cc3CC2C)cc1 (configuration not stated),-1,-1,26,22*,-17,-1
COc1cc(CNCCCN2CCOCC2)cc(Br)c1OCc1ccc(Cl)cc1,42*,-14,2,0,49,13
C#CCOCCOCCOCCNc1nc(N2CCN(C(=O)[C@H]([C@@H](C)CC)n3cc([C@@H](N)Cc4ccc(O)cc4)nn3)CC2)nc(N2CCN(C(=O)[C@H](Cc3ccc(O)cc3)n3cc([C@@H](N)CC(C)C)nn3)CC2)n1,36,3,-4,7,-22,10

# Bioassay records: PubChem, several laboratories
